Binding signal data for 12 sequences are collected here from PMC5700166.

Numbering of substitutions follows the chain as printed.

Common to all, as to assay: protein-binding microarray (PBM); PBM: ~300 nM protein, 6 mM HEPES pH 7.8, 80 mM KCl, 0.5 mM EDTA, 0.5 mM EGTA, 6% glycerol, 35 ng/ul poly-dIdC, 1% milk, 1 h, room temperature; Ap Aiptasia and Nv Nematostella (sea anemones) / Co Capsaspora / Aq Amphimedon (sponge) / Dm Drosophila / Hu human; RHD is the Rel homology domain; high values mean tight binding
Holding throughout (conditions): dsDNA, one strand shown

For one assay, the target named is T1, GST-Ap-NF-kB RHD (Exaiptasia pallida (Aiptasia), UniProt A0A913YAJ5 2-422).
T1 sequence: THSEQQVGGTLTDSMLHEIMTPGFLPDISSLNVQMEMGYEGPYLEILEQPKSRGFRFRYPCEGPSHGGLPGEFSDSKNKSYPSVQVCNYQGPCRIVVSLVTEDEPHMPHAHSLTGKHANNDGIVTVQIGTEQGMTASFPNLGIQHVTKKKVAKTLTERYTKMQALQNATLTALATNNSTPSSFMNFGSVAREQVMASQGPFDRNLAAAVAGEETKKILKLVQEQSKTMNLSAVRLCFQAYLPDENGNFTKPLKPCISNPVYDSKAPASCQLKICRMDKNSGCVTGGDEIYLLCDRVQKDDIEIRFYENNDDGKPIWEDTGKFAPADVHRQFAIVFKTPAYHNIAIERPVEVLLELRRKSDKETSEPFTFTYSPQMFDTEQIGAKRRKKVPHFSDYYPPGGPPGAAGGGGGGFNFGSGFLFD

For assay [1], the target named is T2, GST-Nv-NF-kB (Cys allele) (Nematostella vectensis, UniProt E5G601 2-411).
T2 sequence: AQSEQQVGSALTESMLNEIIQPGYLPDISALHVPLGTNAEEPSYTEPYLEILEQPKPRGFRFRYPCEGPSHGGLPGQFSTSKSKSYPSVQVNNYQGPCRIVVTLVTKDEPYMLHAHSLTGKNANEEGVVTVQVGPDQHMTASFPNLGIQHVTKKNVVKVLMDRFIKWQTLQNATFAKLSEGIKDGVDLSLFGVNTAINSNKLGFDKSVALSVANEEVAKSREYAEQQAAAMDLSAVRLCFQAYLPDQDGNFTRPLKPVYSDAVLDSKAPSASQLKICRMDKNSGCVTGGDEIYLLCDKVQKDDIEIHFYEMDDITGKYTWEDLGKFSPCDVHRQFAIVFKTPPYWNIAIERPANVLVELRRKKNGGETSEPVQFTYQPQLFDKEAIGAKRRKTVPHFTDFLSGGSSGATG

In assay [2] the target is T3, GST-Nv-NF-kB (Ser allele) (Nematostella vectensis, UniProt A7UNT2 2-411).
T3 sequence: T2 sequence with Q21R, C66S, S207N, E215Q, V217A, E225K, A268E, D399E

The target of the next assay is T4, GST-Co-NF-kB (Capsaspora owczarzaki, UniProt F1ARL5 200-546).
T4 sequence: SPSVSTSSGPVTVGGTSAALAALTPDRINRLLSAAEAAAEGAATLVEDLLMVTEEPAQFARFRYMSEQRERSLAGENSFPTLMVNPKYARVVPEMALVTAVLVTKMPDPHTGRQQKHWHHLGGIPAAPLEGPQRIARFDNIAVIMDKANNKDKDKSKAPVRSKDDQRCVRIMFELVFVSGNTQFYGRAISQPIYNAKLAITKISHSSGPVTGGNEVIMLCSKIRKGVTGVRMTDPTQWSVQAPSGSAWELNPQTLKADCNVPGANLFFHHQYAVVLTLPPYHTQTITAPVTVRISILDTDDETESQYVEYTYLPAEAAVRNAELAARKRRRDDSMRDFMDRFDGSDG

The next assay has as its target T5, GST-Dm-Relish (Drosophila melanogaster, UniProt Q94527 99-473).
T5 sequence: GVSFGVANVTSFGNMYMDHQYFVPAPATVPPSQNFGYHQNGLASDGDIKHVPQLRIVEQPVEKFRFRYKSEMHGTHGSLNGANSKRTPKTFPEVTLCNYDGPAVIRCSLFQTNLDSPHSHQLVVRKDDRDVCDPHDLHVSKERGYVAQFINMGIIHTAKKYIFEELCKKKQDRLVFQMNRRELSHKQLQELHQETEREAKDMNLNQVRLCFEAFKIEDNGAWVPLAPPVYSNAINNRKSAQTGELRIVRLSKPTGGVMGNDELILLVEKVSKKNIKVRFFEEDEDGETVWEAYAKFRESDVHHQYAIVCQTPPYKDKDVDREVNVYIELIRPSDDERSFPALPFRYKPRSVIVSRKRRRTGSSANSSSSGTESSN

The next assay concerns the target T6, GST-Aq-NF-kB (Amphimedon queenslandica, UniProt A9Y5G7 2-389).
T6 sequence: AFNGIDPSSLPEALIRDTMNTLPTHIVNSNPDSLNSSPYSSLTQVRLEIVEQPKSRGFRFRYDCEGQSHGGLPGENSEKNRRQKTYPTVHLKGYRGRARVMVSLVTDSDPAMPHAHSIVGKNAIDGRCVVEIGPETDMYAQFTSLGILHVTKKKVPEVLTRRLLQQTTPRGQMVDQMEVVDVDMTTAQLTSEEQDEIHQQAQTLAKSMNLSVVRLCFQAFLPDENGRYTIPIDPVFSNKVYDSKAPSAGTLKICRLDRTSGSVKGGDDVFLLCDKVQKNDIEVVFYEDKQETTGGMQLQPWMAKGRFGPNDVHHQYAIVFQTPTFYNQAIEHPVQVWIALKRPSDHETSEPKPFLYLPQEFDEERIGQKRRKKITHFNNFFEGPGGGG

For a further assay, the target named is GST-Hu-p50 (Homo sapiens, UniProt P19838 7-356).
Chain of GST-Hu-p50 (P19838 7-356): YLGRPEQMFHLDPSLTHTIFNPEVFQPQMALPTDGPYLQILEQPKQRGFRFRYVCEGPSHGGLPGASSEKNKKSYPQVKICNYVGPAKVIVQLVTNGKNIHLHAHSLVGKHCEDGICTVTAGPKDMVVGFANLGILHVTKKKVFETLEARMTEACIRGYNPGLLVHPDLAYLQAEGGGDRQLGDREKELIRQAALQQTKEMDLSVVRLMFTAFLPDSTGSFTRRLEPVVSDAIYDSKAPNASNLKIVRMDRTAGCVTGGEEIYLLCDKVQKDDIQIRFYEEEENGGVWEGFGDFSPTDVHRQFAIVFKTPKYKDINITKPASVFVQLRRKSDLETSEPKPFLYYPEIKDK

“CCGATTAACATCACAGAATCCCCTGATGTTAATCGGGTCTTGATTCGCTTGACGCTGCTG”: the binding signal came out at 8.13 z-score in the assay with GST-Ap-NF-kB RHD; 8.87 z-score in assay [1]; 11.1 z-score in assay [2]; 3.42 z-score with GST-Co-NF-kB; 7.58 z-score in the assay with GST-Dm-Relish; 6.21 z-score in the assay with GST-Aq-NF-kB. The binding signal with GST-Hu-p50 is 6.89 z-score.
With “CCGATTAACATCACGGGGATCCCTGATGTTAATCGGGTCTTGATTCGCTTGACGCTGCTG”, the binding signal in the assay with GST-Ap-NF-kB RHD amounted to 8.72 z-score; in assay [1] it was 5.48 z-score; in assay [2] it was 5.51 z-score; in the assay with GST-Co-NF-kB, 4.27 z-score; with GST-Dm-Relish, 9.65 z-score; in the assay with GST-Aq-NF-kB, 5.88 z-score. In the assay with GST-Hu-p50, this sequence registered a binding signal of 4.51 z-score.
Regarding “CCGATTAACATCAAGGGGAATTCTGATGTTAATCGGGTCTTGATTCGCTTGACGCTGCTG”, the binding signal with GST-Ap-NF-kB RHD amounted to 10.3 z-score; in assay [1], 11.3 z-score; in assay [2], 12.1 z-score; in the assay with GST-Co-NF-kB it was 6.89 z-score; in the assay with GST-Dm-Relish, 8.49 z-score; with GST-Aq-NF-kB, 8.42 z-score. This sequence also had a binding signal with GST-Hu-p50 of 7.65 z-score.
“CCGATTAACATCAATTTTTCCCCTGATGTTAATCGGGTCTTGATTCGCTTGACGCTGCTG”: the binding signal with GST-Ap-NF-kB RHD turned out to be 7 z-score; in assay [1], 8.62 z-score; in assay [2], 11.5 z-score; with GST-Co-NF-kB, 11.2 z-score; with GST-Dm-Relish, 5.15 z-score; in the assay with GST-Aq-NF-kB it was 5.96 z-score. For the same sequence, the binding signal with GST-Hu-p50 turned out to be 6.59 z-score.
On to “CCGATTAACATCAAGGGGGATATTGATGTTAATCGGGTCTTGATTCGCTTGACGCTGCTG”, for which the binding signal with GST-Ap-NF-kB RHD came out at 5.89 z-score; in assay [1] it was 6.77 z-score; in assay [2], 7.37 z-score; with GST-Co-NF-kB, 5.64 z-score; with GST-Dm-Relish, 5.23 z-score; with GST-Aq-NF-kB, 6.15 z-score. In the assay with GST-Hu-p50, the binding signal turned out to be 6.33 z-score.
“CCGATTAACATCAATAACCCCCCTGATGTTAATCGGGTCTTGATTCGCTTGACGCTGCTG”: the binding signal with GST-Ap-NF-kB RHD came to 6.33 z-score; in assay [1], 5.55 z-score; in assay [2], 5.48 z-score; in the assay with GST-Co-NF-kB it was 4.7 z-score; with GST-Dm-Relish, 8.07 z-score; with GST-Aq-NF-kB it was 6.46 z-score. Also, the binding signal with GST-Hu-p50 was 5.76 z-score.
For “CCGATTAACATCAATTATCCCCCTGATGTTAATCGGGTCTTGATTCGCTTGACGCTGCTG”, the binding signal stood at 6.74 z-score with GST-Ap-NF-kB RHD; 5.48 z-score in assay [1]; 6.6 z-score in assay [2]; 7.87 z-score in the assay with GST-Co-NF-kB; 4.31 z-score in the assay with GST-Dm-Relish; 5.15 z-score in the assay with GST-Aq-NF-kB. The same sequence came in with a binding signal with GST-Hu-p50 of 5.52 z-score.
Regarding “CCGATTAACATCAATAATCCCCCTGATGTTAATCGGGTCTTGATTCGCTTGACGCTGCTG”, the binding signal in the assay with GST-Ap-NF-kB RHD worked out at 8.84 z-score; in assay [1], 8.72 z-score; in assay [2] it was 9.49 z-score; with GST-Co-NF-kB, 6.87 z-score; with GST-Dm-Relish, 8.23 z-score; in the assay with GST-Aq-NF-kB, 7.52 z-score. The binding signal with GST-Hu-p50 was found to be 7.52 z-score.
As to “CCGATTAACATCAGGGAAATTTATGATGTTAATCGGGTCTTGATTCGCTTGACGCTGCTG”, the binding signal with GST-Ap-NF-kB RHD was found to be 5.86 z-score; in assay [1] it was 8.28 z-score; in assay [2] it was 7.67 z-score; with GST-Co-NF-kB it was 5.84 z-score; with GST-Dm-Relish, 4.1 z-score; in the assay with GST-Aq-NF-kB, 7.49 z-score. This sequence yielded a binding signal with GST-Hu-p50 of 5.55 z-score.
On to “CCGATTAACATCAAAAAAAACCCTGATGTTAATCGGGTCTTGATTCGCTTGACGCTGCTG”, for which the binding signal was found to be 5.46 z-score with GST-Ap-NF-kB RHD; 6.25 z-score in assay [1]; 6.4 z-score in assay [2]; 1.62 z-score in the assay with GST-Co-NF-kB; 7.4 z-score with GST-Dm-Relish; 7.35 z-score with GST-Aq-NF-kB. Further, the binding signal with GST-Hu-p50 turned out to be 5.56 z-score.
On to “CCGATTAACATCACCCTTTCCCCTGATGTTAATCGGGTCTTGATTCGCTTGACGCTGCTG”, for which the binding signal in the assay with GST-Ap-NF-kB RHD was found to be 4.99 z-score; in assay [1], 5.19 z-score; in assay [2], 7.16 z-score; with GST-Co-NF-kB, 5.72 z-score; with GST-Dm-Relish, 1.82 z-score; in the assay with GST-Aq-NF-kB it was 4.33 z-score. Moreover, the binding signal with GST-Hu-p50 was found to be 3.91 z-score.
For the sequence “CCGATTAACATCAGGGATTTTACTGATGTTAATCGGGTCTTGATTCGCTTGACGCTGCTG”, the binding signal with GST-Ap-NF-kB RHD was found to be 3.97 z-score; in assay [1], 3.99 z-score; in assay [2], 2.96 z-score; with GST-Co-NF-kB, 2.36 z-score; with GST-Dm-Relish, 7.1 z-score; with GST-Aq-NF-kB, 5.29 z-score. Further, in the assay with GST-Hu-p50, the binding signal amounted to 3.96 z-score.
